For 62 compounds, inhibition results are on record in PubChem BioAssay AID1578 (Sanford-Burnham Center for Chemical Genomics, 2009).

Screen size: about 290,000 compounds; about 3,000 (1%) were called active. The full list was thinned out, with actives kept by preference. A number with no mark means an inactive call. Cut-off read from the data, not from the text of the source: active = inhibition mostly above about 36% (no sharp cut-off); inactive = mostly below about 34%.

In general, inhibition refers to the change of the read-out against control, counted positive when it falls.

The nature of this assay: inhibition of NOD1-driven NF-kB reporter – cell-based, luminescence, uHTS, primary screen (AID 1578).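 Note: HEK-293T reporter cells stimulated with the NOD1 agonist gamma-tri-DAP.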 The settings on record: NOD1-driven NF-kB luciferase reporter cells, at 4 µM, hits give high values.
In the case of `CCN(C(=O)CSc1nncs1)c1c(N)n(Cc2ccccc2)c(=O)[nH]c1=O`, the inhibition is 4.6%.

On to `CCOC(=O)C1CCN(Cc2cc(C(C)(C)C)c(O)c(C(C)(C)C)c2)CC1`, for which the inhibition is 43.8% (active).

For `COc1cc(/C=C/C(=O)c2ccc(Cl)s2)cc(OC)c1O`, the inhibition is 76.4% (active).

Consider `CCOC(=O)Cc1cnc(NC(=O)CSc2nc(C)c(CC)c(=O)[nH]2)s1`, for which the inhibition was -29.1%.

As to `Cc1nn(-c2ccccc2)c(=O)c2ccccc12`, the inhibition is -47.4%.

As for `COc1ccc(-n2c(SCC(=O)Nc3cccc(C(=O)O)c3)nnc2-c2ccco2)cc1`, the inhibition is -20.2%.

Consider `O=C(Nc1ccc(F)cc1)c1nc[nH]c1C(=O)Nc1ccc([N+](=O)[O-])cc1`, for which the inhibition is 45%.

Regarding `COc1ccc(CSc2nc(CSC)cc(N3CCOCC3)n2)cc1`, the inhibition was 7.8%.

With `O=C(O)c1cc(-c2ccco2)nc2cc3ccccc3cc12`, the inhibition is -6.3%.

For the compound `CCOC(=O)Cn1c(=O)oc2cc(S(=O)(=O)N(C)c3ccc(OC)cc3)ccc21`, the inhibition is 3.5%.

Turning to `CN(CCCCCCCCC(=O)/C=N/O)Cc1ccccc1`, the inhibition was -3.1%.

For `Cc1[nH]n(-c2ccccc2)c(=S)c1C=NCCCN=Cc1c(C)[nH]n(-c2ccccc2)c1=S`, the inhibition is 88.7% (active).

As to `COc1cc(/C=c2\sc3nc(-c4ccncc4)nn3c2=O)ccc1OC(C)=O`, the inhibition is -18.6%.

`O=C(Cc1c(Cl)cccc1Cl)Nc1ccncc1Cl`: the inhibition is 5.2%.

As for `CCOc1ccccc1N1CC(C(=O)N2CCc3ccccc32)CC1=O` (configuration not stated), the inhibition was 17.6%.

For `CC1=NN(c2nc(-c3ccc(Cl)cc3)cs2)C(=O)C1`, the inhibition is 46.6%.

Regarding `CCCCN1CN(Cc2ccccc2)CNC1=S`, the inhibition is -16.8%.

In the case of `CC1=NN(c2cccc(C(=O)O)c2)C(=O)/C1=C\C=C\c1ccco1`, the inhibition was -11.6%.

Turning to `CCCn1c(=S)[nH]c2ccccc2c1=O`, the inhibition was -14.5%.

With `Clc1ccc(CN2CCC(Cc3ccccc3)CC2)cc1`, the inhibition is -18.7%.

Take `OC(CNCCc1ccc(Cl)cc1)COc1cc(Cl)ccc1Cl` (configuration not stated): the inhibition was -10.1%.

Consider `COc1cc(/C=C(/C(=O)c2cccs2)c2nc3ccccc3[nH]2)cc(OC)c1O`, for which the inhibition was 98.8% (active).

For `COc1cccc(C(=O)Nc2nnc(S(=O)(=O)N(C)Cc3ccc(F)cc3)s2)c1`, the inhibition is 16.8%.

Regarding `CCN(c1ccccc1)S(=O)(=O)c1ccc2c(c1)CC(C)N2C(=O)C1CC1` (configuration not stated), the inhibition is -12.9%.

With `O=C(O)c1cccc(NC(=S)N/N=C/c2ccccc2OCc2cccc(Br)c2)c1`, the inhibition is -13.5%.

As to `Cc1cccc(Cn2nnc3c2C(=O)c2ccccc2C3=O)c1`, the inhibition is 68.5% (active).

`COc1ccc(NS(=O)(=O)c2ccc3oc(SC)nc3c2)cc1`: the inhibition is -2.9%.

Take `COC(=O)C1=C(C)NC(=O)NC1c1cn(-c2ccccc2)nc1-c1cccs1` (configuration not stated): the inhibition was -21.3%.

Take `COc1cccc2cc(C(=O)NCc3ccc(Cl)cc3)c(=N)oc12`: the inhibition was 85.8% (active).

Consider `O=C(Cn1nnc(-c2cc(C(F)(F)F)cc(C(F)(F)F)c2)n1)NNC(=S)Nc1ccc(Cl)cc1`, for which the inhibition was 10.2%.

In the case of `CC(C)CC(=O)N/N=C/c1c(N)n(C)c(=O)n(C)c1=O`, the inhibition is -7.7%.

As to `COc1cc(/C=N/Nc2ccc(C(=O)O)cc2)ccc1O`, the inhibition was -8.3%.

On to `CS(=O)(=O)c1nc(-c2ccc(Br)cc2)cc(-c2ccccc2)c1C#N`, for which the inhibition was 40.6%.

For `COc1ccc(NC(=O)CCC(=O)N/N=C/c2cn(C)nc2C)cc1`, the inhibition was 10.7%.

For the compound `Cn1c(=O)c2c(nc3n2CC(COc2ccccc2)O3)n(C)c1=O` (configuration not stated), the inhibition is -8.7%.

On to `Cc1ccccc1NC(=O)c1ccccc1-c1ccccc1`, for which the inhibition was -24.9%.

`CN1/C(=C\C(=O)C[n+]2cccc(C(N)=O)c2)C(C)(C)c2ccccc21`: the inhibition was 7.7%.

Regarding `O=S(=O)(c1ccccc1)c1ncc(C(F)(F)F)cc1Cl`, the inhibition was 50.2% (active).

Take `COc1ccc(-c2cn(-c3ccc(Br)cc3)c3[n+]2CCS3)cc1`: the inhibition is -4.3%.

Take `Cc1cc(C(=O)N/N=C/c2ccc([N+](=O)[O-])cc2)c2ccccc2n1`: the inhibition is 8.1%.

As for `COc1cc(OC)cc(-c2nnc(SCC(=O)N(Cc3ccccc3)C(C)(C)C)o2)c1`, the inhibition was 14.6%.

As to `O=C(Cc1ccc(-n2c(=O)c3ccccc3n(Cc3cccc([N+](=O)[O-])c3)c2=O)cc1)NCC1CCCO1` (configuration not stated), the inhibition is 5.4%.

For `Cc1ccc(NC(=O)c2cc(=O)c3ccccc3o2)cc1S(=O)(=O)N1CCOCC1`, the inhibition is -6.6%.

On to `CC(=O)c1cccc(NC(=O)N2CCCCCC2)c1`, for which the inhibition was -8.3%.

With `COc1ccc(-c2nc(-c3ccccn3)no2)cc1`, the inhibition is 99% (active).

With `Cc1nn(CC(=O)NCC(C)c2ccccc2)c(=O)c2cccn12` (configuration not stated), the inhibition is -28.8%.

For the compound `O=C(CCCN1C(=O)/C(=C/c2ccccc2Cl)SC1=S)N1CCCC1`, the inhibition was 18.8%.

Turning to `COc1ccc2[nH]cc(/C=N/NS(=O)(=O)c3ccc(C)cc3)c2c1`, the inhibition is 44% (active).

Turning to `COc1ccccc1-c1noc(-c2cc(OC)c(OC)c(OC)c2)n1`, the inhibition is -24%.

As for `CCc1cc(-c2[nH]ncc2-c2ccc(OC)cc2)c(O)cc1O`, the inhibition is 12.6%.

For `COc1ccc(CNC(=O)CSc2nnc(NC(=O)c3ccccc3F)s2)cc1`, the inhibition is -52.7%.

Consider `Cc1c(C(=O)N2CCN(c3ccccn3)CC2)sc2ncnc(N3CCOCC3)c12`, for which the inhibition was -12.5%.

Consider `CC(=O)Oc1cc(OC(C)=O)c2c(=O)c(-c3ccc4c(c3)OCCCO4)c(C)oc2c1`, for which the inhibition is -3%.

As for `COc1ccc(CN2CCSc3sccc3C2=O)cc1`, the inhibition was -4.1%.

Take `O=C(CN(C(=O)c1ccccc1Cl)N1C(=O)C2C3C=CC(C3)C2C1=O)c1cccs1` (configuration not stated): the inhibition was -17%.

With `Cc1ccnc(NC(=O)/C=C/c2ccccc2[N+](=O)[O-])c1`, the inhibition is -40.4%.

Regarding `CC(C)C(NC(=O)c1ccc(F)cc1)C(=O)NCC1CCCO1` (configuration not stated), the inhibition is -6.2%.

Regarding `CC(Oc1ccc(Cl)cc1Cl)C(=O)NC(=S)N1CCc2ccccc21` (configuration not stated), the inhibition is 102% (active).

`CC(C)Cc1nc(N2CCN(C(=O)c3ccco3)CC2)c(C#N)c2c1CCCC2`: the inhibition is 2.6%.

In the case of `CC(=O)N1CC(C)Sc2ccc(S(=O)(=O)N3CCCCC3)cc21` (configuration not stated), the inhibition was 6.9%.

On to `CCOc1ccc(/C=C/C(=O)C(C(N)=O)=C2SCCS2)cc1`, for which the inhibition is 8.8%.

Regarding `c1cncc(-c2nnc3sc(C4CCCCC4)nn23)c1`, the inhibition is -14.1%.
